MCF10A rereplic = induces DNA re-replication in MCF 10a normal breast cells; MCF 10A DNA re-replication, Hoechst nuclear intensity, 48 h; Potency, µM (doses to about 46.1 µM), for inactives: at the top dose activity, positive = re-replication, hits mostly activators; 350,000 tested, 2.9% active; AID 624296; also: % of control where 0% means no effect; nearly all actives have a fitted effect of over 50% in size
HT1080 IDH1KD tx = toxicity to HT-1080 IDH1 knockdown cells (counter line); AID 686971; HT-1080 IDH1 knockdown viability, ATP luminescence, 48 h; 360,000 tested, 2% active; Potency, µM (series often up to 46.1 µM), without a hit: at the top dose activity, negative = toxicity, hits mostly cytotoxic;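 also: 0% = DMSO wells and -100% = cell-free medium wells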
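Knockdown cells (IDH1KD HT-1080) received compounds 2 h after plating at 750 cells/well and were kept 48 h at 37 °C in 5% FBS RPMI. A CellTiter-Glo luminescence read gave % activity for curve fitting.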
KB-V1 MDR tox = kills drug-selected multidrug resistant KB-V1 cells. 400,000 tested, 3.4% active. Potency, µM (top dose mostly 46.1 µM), most hits filed as cytotoxic. KB-V1 MDR cells viability, CellTiter-Glo, 72 h; also: % is scaled to controls: 0 for no effect and ±100 for the full control effect; nearly all actives have a fitted effect of over 60% in size
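Cytotoxicity toward P-gp-expressing KB-V1 cells was determined as loss of CellTiter-Glo luminescence after 72 h at 37 degrees C. Compounds were tested in quantitative HTS format across a concentration range, with curves fitted to normalized data.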
HT1080NT lethal = kills 2HG-producing HT-1080-NT fibrosarcoma cells | 360,000 tested, 1.6% active | HT-1080-NT fibrosarcoma viability, CellTiter-Glo ATP luminescence, 48 h | Potency, µM (top dose mostly 46.1 µM), inactives show at the top dose activity, negative = less viability, usual class: cytotoxic;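 also: NT is the 2HG producing partner of a matched IDH1 knockdown line; 0% = DMSO-treated cells and -100% = media-only wells without cells; nearly all actives have a fitted effect of over 55% in size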
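750 cells/well, RPMI + 5% FBS; 2 h settle, compound pin-transfer, 48 h at 37 degrees C. CellTiter-Glo 10 min RT, luminescence. Normalized to DMSO and media-only wells.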
SW480 rereplic = DNA re-replication induction in SW480 cells; SW480 DNA re-replication, Hoechst DNA content imaging, 48 h; Potency, µM (doses to about 46.1 µM), for the others: top-dose re-replication activation, hits mostly activators; 340,000 tested, 1.8% active; also: % of control where 0% means no effect; nearly all actives have a fitted effect of over 55% in size
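Treated cells incubate 48 hr (37 C, 5% CO2), are stained 40 min with Hoechst, and nuclear fluorescence is enumerated; a rise in nuclei with high DNA signal marks re-replication.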
KB-3-1 tox = kills parental KB-3-1 adenocarcinoma cells; AID 1347075; KB-3-1 viability, CellTiter-Glo ATP luminescence, 72 h; 400,000 tested, 1.4% active; Potency, µM (series often up to 46.1 µM), usual class: cytotoxic; also: % is scaled to controls: 0 for no effect and ±100 for the full control effect; nearly all actives have a fitted effect of over 60% in size
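Cells are dispensed, compounds pinned in, plates held at 37 °C for 72 h, then CellTiter-Glo is added and luminescence read after 10 minutes. Cell line: parental KB-3-1 in phenol-red-free DMEM, 10% FBS.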
Active calls of the source: *; i = inactive; ? = inconclusive; nt = not tested or not shown; [ ] = another dose, or the depositor's remark. The list is not random: actives were taken first. Their share in the collection is about 7.9%. Calls follow the shape of the dose curve; as a rule, active = well fitted curve in the direction sought with a large enough effect; inconclusive = small, poorly fitted or top-dose-only effect, or another doubt; inactive = no such curve, though single readings can be large; an effect the other way counts as inactive or inconclusive. Potency is read from the fitted curve at half-maximal effect.

SMILES	MCF10A rereplic	HT1080 IDH1KD tx	KB-V1 MDR tox	HT1080NT lethal	SW480 rereplic	KB-3-1 tox
COCCNC(=O)C(OC(=O)CC1Sc2ccccc2NC1=O)c1ccncc1 (stereo not given)	4.6µM*	1%	i	5%	3.7µM*	i
Cc1ccc(NC(=S)NCCSc2ccc(Cl)cc2)c(C)c1	23µM*	0%	i	3%	?	i
O=C(Cn1c(=O)[nH]c2sc3c(c2c1=O)CCCC3)NCC1CCCO1 (stereo not given)	22%	7%	i	3%	-6%	i
COC(=O)c1cc2oc3ccccc3c2n1CC(=O)Nc1cccc(SC)c1	nt	nt	i	nt	nt	i
CCN(Cc1ccccc1)C(c1cc2cc(C)cc(C)c2[nH]c1=O)c1nnnn1CCOC (stereo not given)	1%	-12%	i	-8%	5%	i
Cc1sc(NC(=O)c2ccco2)c(CN2CCN(c3ccc(F)cc3)CC2)c1C	11%	-13%	?	-2%	1%	i
COc1ccc(NC(=O)c2ccc(NCCCN3CCOCC3)c([N+](=O)[O-])c2)cc1	14%	0%	9.2µM*	4%	-5%	?
Cc1ccc(CNC(=O)c2cc3c(C)nc4ccccc4c3o2)cc1	4%	-1%	i	4%	-3%	i
CCN(CC)C(=O)c1oc2ccc(S(=O)(=O)N3CC(C)CC(C)C3)cc2c1C (stereo not given)	?	?	?	?	-21%	i
COc1ccc(Br)cc1CNC(=O)Cn1ncn2nc(-c3cccs3)cc2c1=O	nt	nt	i	nt	nt	i
CN(C)c1cccc(C(=O)Nc2cccc(F)c2)c1	-4%	3%	i	8%	-2%	i
COC(=O)C1C2CC3c4[nH]c5cc(OC)ccc5c4CCN3CC2CC(OC(=O)CC(C)=O)C1OC (stereo not given)	?	?	i	-13%	?	i
COc1ccc(CCNC(=O)c2cc(-c3ccccc3OC)on2)cc1OC	4%	1%	?	7%	2%	i
Cc1c(N/C(=N/S(=O)(=O)c2ccccc2)c2ccc(Cl)cc2)c(=O)n(-c2ccccc2)n1C	-6%	8%	23µM*	1%	-138%	i
COc1ccc(-c2c3c(nc4sc(C(=O)Nc5cc(C)on5)c(N)c24)CCC3)cc1	1.5µM*	?	i	20%	18µM*	i
COc1ccc(NC(=O)CCOc2ccc(C)cc2)cc1S(=O)(=O)N1CCOCC1	1%	-13%	18µM*	1%	-9%	i
COc1ccc(C(=O)N=C2CCC(C#N)=C3c4cc(OC)c(OC)cc4CCN23)cc1	?	0%	12µM*	-2%	6%	?
Cc1ccc(-c2csc(N3CCN(CCCn4c(-c5ccncc5)nc5ccccc54)CC3)n2)cc1	23µM*	?	18µM*	?	?	?
Clc1cc(Br)ccc1OCCCNCc1ccccc1	?	?	?	23µM*	?	?
CCc1nnc(NC(=O)CSc2nc(-c3ccc(F)cc3)cc(-c3ccccc3)c2C#N)s1	12µM*	4%	i	0%	10%	i
Fc1ccc(-[n+]2nc(Nc3ccccc3)sc2-c2c3ccccc3cc3ccccc23)cc1	-52%	23µM*	?	21µM*	-22%[9.22 µM]	i
N#CC(c1ccccc1)N(CCCCl)C(=O)c1ccccc1 (stereo not given)	?	3%	i	-4%	15µM*	i
